# Screening data deposited in PubChem BioAssay by The Scripps Research Institute Molecular Screening Center.
# Hits are enriched below; roughly 3.4% of the tested compounds scored in any of these assays.
# MITF inh = MITF inhibitors, primary screen, biochemical, AlphaScreen, human; Microphthalmia-associated transcription factor (Homo sapiens), O75030; AlphaScreen MITF homodimerization, bead proximity signal; inhibition, % at 2.6 µM; 650,000 compounds, 0.91% hits; AID 1259374, 2018; in the data active = inhibition above about 50%;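 also: 0% = vehicle wells with protein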
# GPR151 activ = activators of human GPR151, primary screen, cell-based, PathHunter beta-arrestin, luminescence; G-protein coupled receptor 151 (Homo sapiens), Q8TDV0; PathHunter beta-arrestin GPR151 cells; AID 1508602, 2020; activation, % at 11.2 µM; 650,000 compounds, 1% hits; in the data active = activation above about 4.9%;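 also: 0% = median of compound wells and 100% = cells with positive control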
# Target sequence (Q8TDV0 whole entry, looked up): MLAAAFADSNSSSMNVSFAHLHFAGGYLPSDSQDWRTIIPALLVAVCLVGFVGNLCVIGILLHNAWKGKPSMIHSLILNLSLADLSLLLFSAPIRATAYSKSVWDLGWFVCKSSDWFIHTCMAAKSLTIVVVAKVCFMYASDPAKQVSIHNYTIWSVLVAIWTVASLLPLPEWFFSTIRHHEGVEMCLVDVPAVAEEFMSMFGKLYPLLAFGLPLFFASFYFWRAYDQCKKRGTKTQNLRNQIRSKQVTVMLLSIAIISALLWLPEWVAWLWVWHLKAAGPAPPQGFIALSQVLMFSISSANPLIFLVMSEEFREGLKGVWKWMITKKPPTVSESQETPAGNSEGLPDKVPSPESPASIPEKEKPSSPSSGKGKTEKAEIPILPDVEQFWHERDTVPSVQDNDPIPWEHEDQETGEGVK
# TEAD-YAP block = TEAD-YAP interaction inhibition, primary screen, TEAD-YAP interaction inhibitor project, luminescence, HEK-TIYL cells; TEAD-Gal4/YAP UAS-luciferase luminescence; inhibition, % at 9.12 µM; 640,000 compounds, 1.4% hits; in the data active = inhibition above about 32%;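 also: 0% = median of test compound wells and 100% = reference inhibitor wells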
# FBW7 act = FBW7 E3 ligase activators, primary screen, biochemical, AlphaScreen, human; F-box/WD repeat-containing protein 7 (Homo sapiens), Q969H0; AlphaScreen FBW7–phospho-cyclin E peptide binding, activator screen; normalized activity (activation), % at 26.1 µM; 650,000 compounds, 0.13% hits; AID 1259310, 2017; in the data active = normalized activity above about 1.9%;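 also: purified mutant Fbw7 with reduced substrate affinity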
# GPR151 conf act = GPR151 activators, triplicate retest, confirmation, cell-based, PathHunter beta-arrestin, luminescence. shares compounds with GPR151 activ. GPR151 PathHunter beta-arrestin cells, 90 min; % of EA-reagent control over plate median. activation, % at 11.2 µM. 6,700 tested, under 10 active. AID 1508609, 2020;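 active = mean percent activation across replicates above the confirmation screen cutoff of 4.91%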
# GPR119 counter = GPR119 activators in beta-arrestin cells, counter-screen for GPR151 activator project, cell-based, PathHunter beta-arrestin, luminescence, triplicate; 6,700 compounds, 0.3% hits; shares compounds with GPR151 activ; AID 1508611, 2020; activation, % at 11.2 µM; 90 min; 0 = compound-well median, 100 = enzyme-acceptor control;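 active = mean percent activation in the counterscreen above 29.09%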;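 also: counterscreen on off-target GPR119 to flag nonselective hits from the GPR151 activator screen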
# Numbers without * were called inactive; · = no result given; ! = repeats disagree.
SMILES,MITF inh,GPR151 activ,TEAD-YAP block,FBW7 act,GPR151 conf act,GPR119 counter
Oc1ccccc1/C=N\Nc1nc2ccccc2[nH]1,16,0,-28,-1,·,·
O=C(CCS(=O)(=O)c1ccc2c(c1)OCC(=O)N2)Nc1ccc(OC(F)(F)F)cc1,10,7.1*,0,0,-1,-10
CC(C)NCC(O)CNC(C)C1COc2ccccc2O1 (stereo unspecified),-3,3,-1,0,·,·
Cc1ccc(C)c(-n2c(=O)c(C#N)cc3c(=O)n4cccc(C)c4nc32)c1,1,-1,0,0,·,·
CS(=O)(=O)Nc1nc2n(n1)C(c1ccc(F)cc1)C=C(c1ccccc1)N2 (stereo unspecified),0,-1,-2,0,·,·
O=C(c1ccco1)N1CCC(Cn2c(COc3ccccc3)nc3ccccc32)CC1,13,7.5*,-23,0,0,-11
CC(C)CC1=NN2C(=N)/C(=C/c3ccc(-c4ccc(Cl)cc4Cl)o3)C(=O)N=C2S1,11,0,-6,0,·,·
Cc1cc2ncn(S(=O)(=O)c3ccc(S(=O)(=O)N4CCCCC4)cc3)c2cc1C,16,7.7*,-6,1,0,-11
CN(c1ccc(C(=O)Nc2ccc(F)c(Cl)c2)cc1)S(=O)(=O)c1ccccc1,12,5.4*,3,0,0,6
COc1ccc(CC(=O)NNC(=O)c2ccc(Cl)cc2)cc1OC,16,5.3*,4,0,0,11
Cc1ccccc1C(=O)NC(C)c1nnc2n1CCN(Cc1ccc(F)cc1)CC2 (stereo unspecified),3,6.5*,-1,0,0,11
Cc1ccc(/C(O)=C2/C(=O)C(=O)N(Cc3cccnc3)C2c2ccc(N(C)C)cc2)cc1 (stereo unspecified),6,-1,-2,0,·,·
COC(=O)Cc1c(C)c2ccc(OC(=O)c3ccco3)cc2oc1=O,8,9.0*,-7,0,1,-3
Cc1ccccc1NC(=O)CCC(=O)N/N=C/c1ccc(N(C)C)cc1,8,0,6,0,·,·
O=C(CCN1C(=O)S/C(=C\c2ccc(Cl)cc2)C1=O)Nc1ccc(C(=O)O)cc1,16,6.9*,1,0,0,-7
O=C(Cn1nc2oc3ccccc3n2c1=O)NC1CCCC1,-4,7.8*,2,0,0,9
O=C(N/N=C\c1ccncc1)c1ccccn1,0,-1,-36,0,·,·
Cc1ccc(C)n1-c1ccc(Cl)cc1O,0,0,5,0,·,·
COc1ccc(N2CCN(C3CC(=O)N(c4ccc(C(=O)O)cc4)C3=O)CC2)cc1 (stereo unspecified),13,6.0*,5,0,0,4
COc1ccc(OC)c(NS(=O)(=O)c2ccc(C(C)(C)C)cc2)c1,15,1,7,0,·,·
O=S(=O)(Nc1cccc(Cl)c1)c1cccc2cccnc12,16,-1,-4,1,·,·
Cc1cc(S(=O)(=O)NC2CCCCC2)ccc1OCC(=O)Nc1ccccc1F,6,5.0*,-8,1,1,13
COc1ccccc1OCC(=O)Nc1ccc(S(=O)(=O)NC(C)=O)cc1,0,16*,12,0,-1,-9
COC(=O)CN1C(=O)COc2cc(S(=O)(=O)N3CCCCCC3)ccc21,7,5.8*,2,0,-1,-15
O=C1NC(NS(=O)(=O)c2ccccc2)(C(F)(F)F)C(=O)N1c1ccc(Cl)cc1 (stereo unspecified),-7,5.9*,4,0,0,11
SMILES,MITF inh,GPR151 activ,TEAD-YAP block,FBW7 act,GPR151 conf act,GPR119 counter
CCOc1ccc(C2C=C(c3ccc(F)cc3)Nc3nnnn32)cc1 (stereo unspecified),-14,3,-16,0,·,·
COc1ccccc1-n1c(C)cc(/C=C2/C(=N)N3C=C(C)SC3=NC2=O)c1C,15,1,5,0,·,·
CCOc1ccc(NC(=O)CSc2nc3ccsc3c(=O)n2-c2cccc(Cl)c2Cl)cc1,3,-1,9,1,·,·
Cc1ccc(CNc2nc(CN(C)C3CCOC3)nc3ccccc23)cc1 (stereo unspecified),10,-1,11,0,·,·
O=C(CC1S\C(=N/N=C/C=C/c2ccccc2)NC1=O)Nc1ccccc1F (stereo unspecified),-11,7.8*,1,0,1,-3
O=C(NNC(=S)Nc1ccccc1Cl)C1CC1,5,6.0*,6,0,1,9
CCSC1=C(C#N)C(c2ccccc2Cl)C(C(=O)Nc2ccccc2OC)=C(C)N1 (stereo unspecified),-6,2,9,0,·,·
C/C=C(\C)C(=O)N1CCC(N2CCC(C(=O)N3CCCC3)CC2)CC1,4,1,1,0,·,·
Cc1ccc(CN(Cc2ccco2)C(=S)Nc2cc(Cl)ccc2C)cc1,-16,0,8,0,·,·
OCCCNc1nc(CSc2ccccc2)nc2sc3c(c12)CCC3,1,3,-45,0,·,·
C=CCc1ccccc1OCCOc1ccc([N+](=O)[O-])cc1/C=N/NC(N)=O,-4,6.2*,-1,0,0,-7
CCSc1ccccc1C(=O)Nc1ccncc1,19,5.0*,-5,0,0,-5
Cc1ccc(C)n1-c1ccc(-c2ccnc(-c3ccncc3)n2)cc1,6,5.4*,4,0,0,0
CCOc1ccc(Nc2n[nH]c(=S)n2-c2ccc(OCC)cc2)cc1,0,6.3*,4,0,1,5
CCN(CC)C(=O)CN(c1ccccc1)S(=O)(=O)c1ccc(C)cc1,13,6.4*,-3,0,2,12
Cc1ccc(C2C=C(c3ccc(F)cc3)Nc3ncnn32)cc1 (stereo unspecified),12,0,-32,0,·,·
Cc1ccc(C2CC(=O)Nc3ccc4ccccc4c32)cc1 (stereo unspecified),17,-1,2,0,·,·
O=C(NNc1ncnc2c1cnn2-c1ccc(F)cc1)c1cccs1,-15,2,31,0,·,·
Cc1nn(C)c(C)c1-c1nc(NCCO)c2ncn(-c3ccccc3)c2n1,3,5.2*,29,0,1,-3
CCCC(=O)Nc1sc(C)c(CC)c1C(=O)OCC,-4,13*,8,0,0,-8
COc1c(Cl)cc(Cl)cc1C(=O)Nc1ccc(-c2nn3c(C)nnc3s2)cc1,2,5.0*,2,1,0,4
